SMILES strings stand for the structures. About 83,000 compounds went through this panel and 20% of them were active in at least one assay; those are over-represented in the sample as a whole.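 A percent growth of 40 corresponds to 60% growth inhibition; 0 means no net growth; -100 means all cells died. Active threshold: below 10.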 A number with no mark means an inactive call. Activity calls are given as the source filed them.

This assay relates to HL-60(TB) leukemia. Briefly: NCI-60 one-dose screen, 48 h (100 = growth as untreated, 0 = no growth, -100 = all killed). To be noted: 10 µM unless noted.
Consider `C=C(C=O)[C@@H]1CC[C@]2(CO)CC[C@]3(C)[C@H](CC[C@@H]4[C@@]5(C)CCCNC(C)(C)[C@@H]5CC[C@]43C)[C@@H]12`, for which the growth is -10.2% (active).
For the molecule `Cn1cc(-c2nn3cc(-c4ccncc4)nc3s2)c2cc(Cl)ccc21`, the growth is -16% (active).
Turning to `CCOC(=O)c1c(Nc2ccccc2)nn2c(-c3ccccc3)ccnc12`, the growth was 80.7%.
As to `O=C(CSc1nnc(-c2ccc(Cl)cc2)n1-c1ccccc1)Nc1cccc(F)c1`, the growth was 71.7%.
Consider `O=c1[nH]c2ccc(Cl)cc2cc1CSc1ccccc1Nc1nccc(-c2ccc(Cl)cc2)n1`, for which the growth is 78.5%.
The result for `COc1c(N2CC3CCCNC3C2)c(F)cc2c(=O)c(C(=O)N/N=C/c3ccc(Br)cc3)cn(C3CC3)c12` (stereo not drawn) reads 84%.
Consider `N#Cc1c(Nc2ccccc2)nn2c(-c3ccc([N+](=O)[O-])cc3)ccnc12`, for which the growth was 93.9%.
The result for `CC(=O)NC(C)(C)C(=O)N1CCC[C@H]1C(=O)NC(C)(C)C(=O)N[C@@H](C)C(=O)NC(C)(C)C(=O)NC(C)(C)C(=O)N[C@@H](CCC(N)=O)C(=O)NC(C)(C)C(=O)N[C@H](C(=O)NC(C)(C)C(=O)NCC(=O)N[C@@H](CC(C)C)C(=O)NC(C)(C)C(=O)N1CCC[C@H]1C(=O)N[C@H](C(=O)NC(C)(C)C(=O)NC(C)(C)C(=O)N[C@@H](CCC(N)=O)C(=O)N[C@@H](CCC(N)=O)C(=O)N[C@H](CO)Cc1ccccc1)C(C)C)C(C)C` reads 7.73% [4.25 µM] (active).
Regarding `O=C(CSc1nnc(-c2ccc3nc(-c4ccc(Cl)cc4)[nH]c3c2)o1)Nc1ccc(C(=O)/C=C/c2ccc(Cl)cc2)cc1`, the growth was 86%.
As for `Cc1ccc(S(=O)(=O)NCCCNc2nc(Nc3ccc(N4CCN(C)CC4)cc3)nc3ccsc23)cc1`, the growth was -50.9% (active).
Take `OC1CCN(CCCOc2c3ccc(Cl)cc3nc3c2oc2ccccc23)CC1`: the growth was -35% (active).
Then `C#CCOc1ccc(C(Nc2cc(Cl)ccc2Cl)c2nnnn2C2CCCCC2)cc1` (stereo not drawn), with 88.4%; and `N/C(=N\C(N)=N\c1nc2ccccc2s1)c1ccc(Cl)cc1`, with 90.3%; and `COc1cc(C(C)=C(c2ccc(OCCN(C)C)cc2)c2ccc(OCCN(C)C)cc2)ccc1F`, with 105%.
`Cn1c2ccc(Br)cc2c2c3c(c4c5cc(F)ccc5oc4c21)C(=O)N(O)C3=O`: the growth was 99.6%.
In the case of `N#Cc1cccc(CN2CCC3=C(C2)C(=O)N(Cc2ccc(Cl)cc2)C2=NCCCN23)c1`, the growth is 11.7%.
For `CN1CCN(c2ccc(Nc3nc(NCCCNS(=O)(=O)c4ccc(Cl)cc4)c4sccc4n3)cc2)CC1`, the growth was -43.7% (active).
Take `Cc1[nH]c(C(=O)Nc2ccccc2OCc2cccc(C(=O)N3CCC[C@@H](N)C3)c2)c(Cl)c1Cl`: the growth is -67.7% (active).
Then `O=C(N/N=C\c1ccc([N+](=O)[O-])cc1)c1ccc2nc(-c3ccc(Br)cc3)[nH]c2c1`, with 1.86% (active); and `Nc1cc(-c2c[nH]c3ccc(F)cc23)nc2cc(-c3c[nH]c4ccc(F)cc34)nn12`, with -37.6% (active).
For `NC(=O)c1cccc(-n2ccc3cc(NC(=O)Nc4ccc(N5CCOCC5)c(C(F)(F)F)c4)ccc32)n1`, the growth is -52.2% (active).
As for `COc1ccc2c(c1)c(CC(=O)[Se]CC(=O)O)c(C)n2C(=O)c1ccc(Cl)cc1`, the growth was 53.7%.
Take `O=C(/C=C/c1csc(Br)n1)NO`: the growth was -36.2% (active).
Then `CN1CCN(Cc2ccc(NC(=O)c3cncc(C#Cc4cnc5ccc(OCC(C)(C)O)nn45)c3)cc2C(F)(F)F)CC1`, with 1.93% (active).
As to `CCCCCc1ccc(S(=O)(=O)Nc2cc(-c3csc(N)n3)ccc2OC)cc1`, the growth was 60.8%.
Then `CCN1C(=O)N(CC)C2SC(N/N=C/c3cccs3)=NC21` (stereo not drawn), with 1.27% (active); and `C#Cc1nc(C2=C(C)C(=O)/C(=N/OC(C)=O)C2)cs1`, with 20.4%; and `C#Cc1nc(C2=C(C)C(OC(=O)CCC(=O)O)CC2)cs1` (stereo not drawn), with 101%.

Values taken from PubChem BioAssay (NCI).
